This passage reports growth inhibition results from PubChem BioAssay (NCI).

A short description of test [1]: NCI Yeast Anticancer Drug Screen. Data for the rad50 strain (AID 155).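 Also: 0% = growth of vehicle-only cultures of the same strain.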 The following applies: S. cerevisiae rad50 strain growth inhibition, active compounds read high; at 50.0 µM unless noted. In outline: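 DNA repair mutant yeast, compound exposure, growth read-out; inhibition is taken relative to vehicle.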
Test [2] in a line: NCI Yeast Anticancer Drug Screen. Data for the mec2-1 strain (AID 157). The following applies: S. cerevisiae mec2-1 strain, active compounds read high; at 50.0 µM unless noted. In outline: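 Strain: mec2-1 (DNA repair/cell cycle alteration). Compound exposure, then growth measured; inhibition expressed relative to vehicle.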
Test [3] in a line: NCI Yeast Anticancer Drug Screen. Data for the sgs1 mgt1 strain (AID 161).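 Also: 0% = growth of cultures given vehicle only.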 The conditions noted are these: S. cerevisiae sgs1 mgt1 strain, active compounds read high; at 50.0 µM unless noted. In outline: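 Read-out: growth inhibition vs vehicle controls. Cells: mutant yeast strain deficient in DNA damage repair.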
Test [4] can be described thus: NCI Yeast Anticancer Drug Screen. Data for the cln2 rad14 strain (AID 165).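 Also: 0% = growth equal to vehicle treated cultures.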 The conditions noted are these: S. cerevisiae cln2 rad14 strain, active compounds read high; at 50.0 µM unless noted. In outline: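 Compounds are applied to the cln2 rad14 yeast strain, and growth is then compared with that of vehicle-treated cultures to give inhibition.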
A short description of test [5]: NCI Yeast Anticancer Drug Screen. Data for the bub3 strain (AID 167). The conditions noted are these: S. cerevisiae bub3 mutant strain, active compounds read high; at 50.0 µM unless noted. In outline: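 In this screen, a yeast mutant lacking normal mitotic checkpoint function is challenged with compound. Relative growth versus vehicle gives the inhibition value.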
Test [6] in a line: NCI Yeast Anticancer Drug Screen. Data for the mlh1 rad18 strain (AID 175). The conditions noted are these: S. cerevisiae mlh1 rad18 strain growth inhibition, active compounds read high; at 50.0 µM unless noted. In outline: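 Read-out is yeast growth inhibition, calculated against vehicle-only controls. The compound was applied to a strain engineered with DNA damage repair alterations.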

Several values for one entry are separate records, joined by “and”; a condition that tells them apart may be missing. Equal values may be shown once. Compounds without any hit were thinned out: in the full panel of roughly 79,000, 15% have a hit. Unmarked numbers belong to inactive results. Activity calls are given as the source filed them. Rule as the data show it: active = growth inhibition above about 70%; inactive = the rest.

On to `C/C=C/C(=O)Oc1ccc[nH]c1=O`, for which the growth inhibition in test [1] was -10.9%; in test [2], 13.1%; in test [3] it was 4.85%; in test [4] it was -2.15%; in test [5] it was 11.8%; in test [6], -4.25%.
Consider `CC(=O)Oc1ccc(N2CC=C(c3ccccc3)CC2)cc1`, for which the growth inhibition in test [1] is -6.7%; in test [2] it was -13.5%; in test [3], -9.75%; in test [4], -8.35%; in test [5] it was -9.45%; in test [6], -4.45%.
On to `O=C(O)C1CCc2ccccc21` (centres undefined), for which the growth inhibition was -15.8% in test [1]; -46.5% in test [2]; -15.2% in test [3]; -12.2% in test [4]; -26.6% in test [5]; -20.1% in test [6].
As for `CCCCCCNC(=O)CCN(C(=O)O)S(=O)(=O)c1ccc(NC(=O)c2ccccc2)cc1`, the growth inhibition was 11.7% in test [1]; -3.45% in test [2]; 8.6% in test [3]; 17.7% in test [4]; 7.4% in test [5]; -1.45% in test [6].
With `CCC(O)(c1ccccc1)C(O)(CC)c1ccccc1` (centres undefined), the growth inhibition in test [1] was 15.8%; in test [2] it was 8.9%; in test [3], -2.05%; in test [4], 22.8%; in test [5], -13%; in test [6] it was 23.3%.
Turning to `O=C1OC(C(O)C(O)CO)C(O)=C1O` (centres undefined), the growth inhibition was 16.8% and 0.95% in test [1]; 3.7% and 13.8% in test [2]; -11.3% and -13.8% in test [3]; 4.25% and -8.15% in test [4]; 2.75% and -8.6% in test [5]; 19.7% and 6.2% in test [6].
In the case of `COc1ccc(/C(CC2OC(=O)c3ccccc32)=N\NC(=O)C[N+](C)(C)C)cc1` (centres undefined), the growth inhibition in test [1] was 6.1%; in test [2] it was -10.8%; in test [3] it was 0.4%; in test [4], 7.55%; in test [5], 12.1%; in test [6] it was 8.5%.
For the molecule `OC1c2ccccc2C2c3ccccc3C1C2Cl` (centres undefined), the growth inhibition in test [1] is 43.8%; in test [2] it was 5.9%; in test [3], 25.8%; in test [4] it was 35.3%; in test [5] it was -5.7%; in test [6], 39.8%.
For `COc1cc(/C=N/NC(=O)c2ccccc2OC)ccc1O`, the growth inhibition in test [1] is 41.4%; in test [2], 17.4%; in test [3] it was 22.9%; in test [4], 20.8%; in test [5] it was 27.9%; in test [6], 17.2%.
As for `O=C(NCc1ccccc1)c1n[nH][nH]c1=O`, the growth inhibition in test [1] is 3.05%; in test [2] it was 5.8%; in test [3] it was 12.2%; in test [4] it was -8.15%; in test [5] it was -3.3%; in test [6] it was 20.6%.
For the molecule `CN(Cc1ccccc1)C(=O)Nc1ccc(Cl)c(Cl)c1`, the growth inhibition in test [1] is 95.8% (active); in test [2], 99% (active); in test [3], 99% (active); in test [4], 97.1% (active); in test [5] it was 97.7% (active); in test [6], 98.5% (active).
Take `C=CCOC(=O)COc1ccc(Cl)cc1`: the growth inhibition is -0.95% in test [1]; -8.1% in test [2]; -12.3% in test [3]; -2.15% in test [4]; -7.75% in test [5]; 0.55% in test [6].
As to `CC(C)(O)C(=O)O`, the growth inhibition was -6% and -19% in test [1]; 6.1% and -1.45% in test [2]; -8.2% and -10.8% in test [3]; 2.05% and -32.8% in test [4]; 7.25% and -3.95% in test [5]; 6.6% and -4.6% in test [6].
Regarding `N#Cc1c(-c2ccccc2)c(-c2ccccc2)nn(CCO)c1=O`, the growth inhibition in test [1] is 7.35%; in test [2], 10.8%; in test [3] it was 20.9%; in test [4], -21.8%; in test [5], 6.4%; in test [6], 46%.
Turning to `CCOC(=O)C(=CNC(=S)N=Nc1c(O)[nH]c2ccccc12)C(=O)OCC`, the growth inhibition in test [1] was -58.4%; in test [2] it was -69.2%; in test [3], -45%; in test [4] it was 2.85%; in test [5] it was -36.9%; in test [6], -25.8%.
Take `O=c1cc2ccc(Cl)cc2n[nH]1`: the growth inhibition in test [1] is 8.1%; in test [2] it was 2.7%; in test [3], 2.05%; in test [4] it was -33.4%; in test [5], -14.3%; in test [6] it was 4.5%.
On to `CC1=NC(C)(C)N(O)C1(C)C`, for which the growth inhibition in test [1] is -21.9%; in test [2], -4.3%; in test [3] it was -3.05%; in test [4] it was -0.8%; in test [5], -9%; in test [6], -53.5%.
As for `COc1ccc(-c2cc(=O)c3c(O)c(OC)c(O)cc3o2)cc1O`, the growth inhibition in test [1] is 24.8%; in test [2], 14.9%; in test [3] it was 37.5%; in test [4], 22.9%; in test [5] it was 37.5%; in test [6], 17.1%.
On to `CC(C)CCOB(OCCC(C)C)OCCC(C)C`, for which the growth inhibition in test [1] is -25.9%; in test [2], -40.1%; in test [3] it was -6.6%; in test [4] it was 2.45%; in test [5], -26.6%; in test [6], -23.2%.
